# Data reported in PubChem BioAssay (NCI).
# About 79,000 compounds went through this panel and 15% of them were active in at least one assay; those are over-represented in the sample as a whole. Values without a mark were called inactive. Activity calls are given as the source filed them. Rule as the data show it: active = growth inhibition above about 70%; inactive = the rest.
# Tests used:
# [1] = NCI Yeast Anticancer Drug Screen. Data for the rad50 strain (AID 155);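 also: 0% = growth of vehicle-only cultures of the same strain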; conditions: S. cerevisiae rad50 strain growth inhibition, stronger effect = higher value
# Procedure, shortened: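 Vehicle-treated cultures provide the reference for the growth inhibition reported for compound-exposed, repair-deficient yeast.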
# [2] = NCI Yeast Anticancer Drug Screen. Data for the mec2-1 strain (AID 157); conditions: S. cerevisiae mec2-1 strain, stronger effect = higher value
# Procedure, shortened: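 Mutant yeast (mec2-1) grown with compound; growth inhibition relative to vehicle control reported.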
# [3] = NCI Yeast Anticancer Drug Screen. Data for the sgs1 mgt1 strain (AID 161);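 also: 0% = growth of cultures given vehicle only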; conditions: S. cerevisiae sgs1 mgt1 strain, stronger effect = higher value
# Procedure, shortened: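 Growth of a repair-deficient yeast mutant was monitored after compound treatment and expressed as inhibition relative to vehicle-treated cultures.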
# [4] = NCI Yeast Anticancer Drug Screen. Data for the cln2 rad14 strain (AID 165);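 also: 0% = growth equal to vehicle treated cultures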; conditions: S. cerevisiae cln2 rad14 strain, stronger effect = higher value
# Procedure, shortened: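 Readout is yeast growth inhibition versus vehicle-treated controls, using a strain with cln2 and rad14 alterations exposed to compound.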
# [5] = NCI Yeast Anticancer Drug Screen. Data for the bub3 strain (AID 167); conditions: S. cerevisiae bub3 mutant strain, stronger effect = higher value
# Procedure, shortened: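 Mutant yeast screening strain plus compound; vehicle-treated cultures serve as the 0% inhibition reference.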
# [6] = NCI Yeast Anticancer Drug Screen. Data for the mlh1 rad18 strain (AID 175); conditions: S. cerevisiae mlh1 rad18 strain growth inhibition, stronger effect = higher value
# Procedure, shortened: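 Genetically defined yeast (DNA repair-deficient) exposed to compounds; growth inhibition determined relative to vehicle.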
# [7] = at 5.0 µM (retest, dose inferred, filed as 0.5)
# [8] = at 50.0 µM (retest, dose inferred, filed as 5.0)
SMILES,"growth inhibition [1, 7]","growth inhibition [1, 8]",growth inhibition ([1]; at 50.0 µM),"growth inhibition [2, 7]","growth inhibition [2, 8]",growth inhibition ([2]; at 50.0 µM),"growth inhibition [3, 7]","growth inhibition [3, 8]",growth inhibition ([3]; at 50.0 µM),"growth inhibition [4, 7] [%]","growth inhibition [4, 8]",growth inhibition ([4]; at 50.0 µM),"growth inhibition [5, 7]","growth inhibition [5, 8]",growth inhibition ([5]; at 50.0 µM),"growth inhibition [6, 7]","growth inhibition [6, 8]",growth inhibition ([6]; at 50.0 µM)
O=C(NCCCN1CCN(CCCNC(=O)c2cc(-c3ccccc3)nc3ccccc23)CC1)c1cc(-c2ccccc2)nc2ccccc12,49%,95% (active),84.6% (active),30%,95% (active),88.7% (active),26%,75% (active),8.55%,29,41%,86.3% (active),30%,64%,86.1% (active),38%,96% (active),81.9% (active)
CC1(c2cccs2)C(C#N)(C#N)C1(C#N)C#N,17%,42%,92.8% (active),9%,44%,95.8% (active),17%,39%,96% (active),-5,30%,98.4% (active),-4%,36%,95.5% (active),9%,47%,98.5% (active)
O=[N+]([O-])/C(Cl)=C/C(=C1/Nc2ccccc2O1)[N+](=O)[O-],17%,87% (active),79.9% (active),-11%,47%,65.6%,-14%,48%,72.5% (active),-12,47%,65.4%,-15%,53%,71.2% (active),17%,75% (active),69%
Nc1nc(-c2cccnc2)nc(N)c1N=O,7%,82% (active),61.4%,15%,79% (active),79.2% (active),15%,88% (active),70.6% (active),1,90% (active),66.5%,36%,92% (active),91.1% (active),25%,94% (active),79.1% (active)
O=C(Cc1ccccc1)c1ccccc1C(=O)NNc1ccccc1,7%,18%,49%,-5%,6%,-6.4%,-4%,-2%,-8%,4,61%,-51.9%,43%,96% (active),26.2%,5%,22%,-0.75%
Nc1nc(=Nc2ccccc2)ss1,-12%,99% (active),84.8% (active),6%,100% (active),71.1% (active),0%,99% (active),86.5% (active),-7,99% (active),45.4%,-11%,100% (active),57.5%,12%,99% (active),78.7% (active)
COc1cccc2c1OC(c1cccc3ccccc13)C([N+](=O)[O-])=C2 (stereo not given),49%,75% (active),62.3%,32%,67%,62.1%,39%,70% (active),61.4%,22,62%,47%,47%,74% (active),54.8%,49%,81% (active),58.8%
CCOC(=O)CSc1c(C(=O)OCC)c(=O)n(-c2ccccc2)c(=S)n1-c1ccccc1,60%,90% (active),85.2% (active),44%,89% (active),87.2% (active),75% (active),94% (active),87.8% (active),54,91% (active),80.8% (active),31%,90% (active),85.8% (active),74% (active),89% (active),81.8% (active)
[O-][n+]1onc2ncccc21,34%,98% (active),99.1% (active),38%,99% (active),99.5% (active),54%,99% (active),99.2% (active),33,99% (active),99.2% (active),66%,98% (active),99.2% (active),63%,99% (active),99.3% (active)
O=C(CNCc1ccccc1)c1ccc(Cl)cc1,-3%,-6%,11.6%,-2%,6%,1.45%,-3%,17%,8.4%,-1,-22%,24.6%,-2%,35%,-7.85%,-4%,14%,14.5%
O=C1c2ccccc2C(=O)c2sc(Nc3cc(Cl)ccc3Cl)nc21,58%,98% (active),82.3% (active),72% (active),99% (active),88.2% (active),67%,99% (active),88.3% (active),52,97% (active),86.5% (active),87% (active),98% (active),83.8% (active),63%,98% (active),90.5% (active)
CCCCCC1OC(CCCCC)OC(CCCCC)O1 (stereo not given),-10%,33%,10.2%,13%,-19%,6.6%,0%,7%,16.3%,4,3%,8.25%,-12%,20%,-13.9%,-8%,-3%,11.7%
C[C@@H]1CN(CC2COc3ccccc3O2)[C@@H](C)CN1CC1COc2ccccc2O1 (stereo not given in full),63%,80% (active),86.8% (active),74% (active),86% (active),84.3% (active),84% (active),98% (active),97.4% (active),52,65%,92.8% (active),52%,77% (active),84.7% (active),82% (active),94% (active),94.5% (active)
CCC[CH2][Sn]([CH2]CCC)([O]N(C)C(=O)c1ccc(Br)cc1)[O]N(C)C(=O)c1ccc(Br)cc1,63%,98% (active),89.5% (active),87% (active),99% (active),90.2% (active),33%,95% (active),92.8% (active),27,98% (active),90.7% (active),37%,97% (active),90.7% (active),90% (active),98% (active),90.5% (active)
CCCCCCCCN(CCCCCCCC)CC(O)c1cc(-c2ccc(Cl)cc2)nc2c(Cl)cccc12 (stereo not given),1%,5%,19.1%,-1%,1%,25.2%,-3%,20%,35.6%,-4,-13%,45.4%,2%,12%,6.6%,3%,4%,33.5%
O=[N+]([O-])c1ccc(N=C(Cl)C(Cl)(c2ccccc2)c2ccccc2)cc1,14%,97% (active),96.2% (active),11%,97% (active),96.7% (active),-20%,98% (active),97% (active),9,97% (active),94.2% (active),8%,96% (active),95.2% (active),7%,97% (active),95.5% (active)
Cn1c(=S)c2[nH]c(SCCN3CCCCC3)nc2n(C)c1=O,40%,54%,97.2% (active),28%,46%,99.3% (active),20%,69%,99.2% (active),28,28%,54.5%,37%,57%,97.8% (active),22%,55%,98.5% (active)
Cc1cc(C(=O)CBr)c(CN2C(=O)c3ccccc3C2=O)c(=O)n1C,17%,98% (active),63.3%,49%,99% (active),12.3%,25%,99% (active),74.3% (active),11,98% (active),2%,18%,98% (active),31.2%,64%,99% (active),38%
Cc1c(C)c(O)c2c(c1O)C(=O)C=C(Cl)C2=O,99% (active),94% (active),88.3% (active),100% (active),96% (active),90.2% (active),100% (active),97% (active),88.3% (active),45,96% (active),90.7% (active),99% (active),97% (active),87.7% (active),99% (active),96% (active),88.6% (active)
Nc1ncnc(N2CCOCC2)c1N,-1%,-5%,11.7%,0%,0%,29.6%,3%,0%,0.95%,-7,2%,83.8% (active),-3%,-2%,-10.7%,-4%,-6%,83.5% (active)
